Laboratory results taken from PubChem BioAssay (NCATS).
Results filed as inconclusive are left out. A call without a number means that no potency is given here. The source made the active and inactive calls. The call rests on the fitted dose curve; in most records, active means well fitted cell-killing curve with a large enough effect; inconclusive means small, poorly fitted or top-dose-only effect; inactive means flat fitted curve, though single readings scatter.
Further: nearly all actives have a fitted effect of over 55% in size.

Test: Cell Viability - LYMP2-019 (AID 973);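 further: cells exposed to compound for 24 h at 37 °C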
Details: LYMP2-019 lymphoblastoid cell line viability; series mostly up to 92.2 µM
Procedure, shortened: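 Human lymphoblastoid LYMP2-019 cells (2500/well) preincubated 5 h at 37 C, then treated 24 h at 37 C in complete medium. Viability by CellTiter-Glo ATP luminescence after 30 min at room temperature; AC50 from Hill fits.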
With `CC(=O)c1ccccc1[N+](=O)[O-]` the Potency was “inactive”. In the case of `Cc1ccc(C(C)(C)C)cc1`, the Potency is reported as “inactive”. With `O=[N+]([O-])c1ccc2nc[nH]c2c1` the Potency was “inactive”. In the case of `CC(C)N=C=NC(C)C`, the Potency is reported as “inactive”. For `O=C(O)c1ccc(Cl)c(Cl)c1`, the Potency was “inactive”. In the case of `Cc1cccc2ccccc12`, the Potency is reported as “inactive”. For `CC(C)N(C)C`, the Potency was “inactive”. With `Clc1ccccn1` the Potency was “inactive”.

Test: Cell Viability - LYMP2-021 (AID 974);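 further: compound exposure lasts 24 hours at 37 °C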; further: potency means the concentration at half of the fitted maximal effect
Details: LYMP2-021 lymphoblastoid cells viability; series mostly up to 92.2 µM
Procedure, shortened: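 Human lymphoblastoid LYMP2-021 cells, 2500/well in complete medium, treated 24 hours at 37 C. Intracellular ATP by CellTiter-Glo luminescence (30 min, RT); AC50 from Hill fits of concentration-response.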
For `CC(=O)Nc1ccc(C)cc1`, the Potency was “inactive”. For `O=C1OC(=O)c2c(Br)c(Br)c(Br)c(Br)c21`, the Potency was “inactive”. In the case of `O=C(O)CNC(=O)c1ccc([N+](=O)[O-])cc1`, the Potency is reported as “inactive”. With `Cc1ccccc1C=O` the Potency was “inactive”. In the case of `CNc1ccccc1`, the Potency is reported as “inactive”. For `Cc1cccc(C(=O)O)c1`, the Potency was “inactive”. For `CC1CCC2CC1C2(C)C` (stereo not drawn), the Potency was “inactive”. In the case of `CC(C)C=O`, the Potency is reported as “inactive”. For `O=Cc1ccc(CO)o1`, the Potency was “inactive”. For `O=[N+]([O-])c1ccccc1CCO`, the Potency was “inactive”. With `O=Cc1c(Cl)cccc1Cl` the Potency was “inactive”. With `CCCCCCC=O` the Potency was “inactive”. With `CCCCC(CC)COCC1CO1` (stereo not drawn) the Potency was “inactive”. In the case of `CC(CCl)OC(C)CCl` (stereo not drawn), the Potency is reported as “inactive”. For `COc1ccc(N)c(C)c1`, the Potency was “inactive”. With `CC=C(Cl)Cl` the Potency was “inactive”. For `O=[N+]([O-])c1c(Cl)cc(Cl)cc1Cl`, the Potency was “inactive”. With `CCOC(C)(C)C` the Potency was “inactive”. In the case of `CC(C)(O)CCC(C)(C)O`, the Potency is reported as “inactive”. For `O=Nc1ccc(NO)cc1`, the Potency was 50.1 µM (active). With `COCCOC(=O)c1ccccc1C(=O)OCCOC` the Potency was “inactive”. In the case of `C=C(C)C1CC=C(C)C(OC(C)=O)C1` (stereo not drawn), the Potency is reported as “inactive”. For `Cc1nc2ccc(Cl)cc2[nH]1`, the Potency was “inactive”. In the case of `CC(O)COC(C)(C)C` (stereo not drawn), the Potency is reported as “inactive”. In the case of `CCOCC(=O)O`, the Potency is reported as “inactive”. For `CC1=C(/C=C/C(C)=C/C=C/C(C)=C\C=O)C(C)(C)CCC1`, the Potency was 50.1 µM (active). In the case of `[O-]/[N+](=N\O)c1ccccc1`, the Potency is reported as “inactive”. For `Cc1ccc2oc(=O)ccc2c1`, the Potency was “inactive”. For `CC(=O)c1ccccc1[N+](=O)[O-]`, the Potency was “inactive”. With `Cc1ccc(C(C)(C)C)cc1` the Potency was “inactive”. With `O=[N+]([O-])c1ccc2nc[nH]c2c1` the Potency was “inactive”. With `CC(C)N=C=NC(C)C` the Potency was “inactive”. With `O=C(O)c1ccc(Cl)c(Cl)c1` the Potency was “inactive”. In the case of `Cc1cccc2ccccc12`, the Potency is reported as “inactive”. For `CC(C)N(C)C`, the Potency was “inactive”. With `Clc1ccccn1` the Potency was “inactive”.

Test: Cell Viability - LYMP2-023 (AID 975);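 further: cells exposed to compound for 24 hours at 37 °C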; further: potency means the concentration at half of the fitted maximal effect
Details: LYMP2-023 lymphoblastoid cell viability; series mostly up to 92.2 µM
Procedure, shortened: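 LYMP2-023 human lymphoblastoid cells, 2500/well, preincubated 5 hr at 37 C, then compound-treated 24 hr at 37 C in complete medium. CellTiter-Glo luminescence (ATP) after 30 min at room temperature; AC50 from Hill-equation fits; tetraoctylammonium bromide positive control.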
For `CC(=O)Nc1ccc(C)cc1`, the Potency was “inactive”. For `O=C1OC(=O)c2c(Br)c(Br)c(Br)c(Br)c21`, the Potency was “inactive”. In the case of `O=C(O)CNC(=O)c1ccc([N+](=O)[O-])cc1`, the Potency is reported as “inactive”. With `Cc1ccccc1C=O` the Potency was “inactive”. With `CNc1ccccc1` the Potency was “inactive”. In the case of `Cc1cccc(C(=O)O)c1`, the Potency is reported as “inactive”. In the case of `CC1CCC2CC1C2(C)C` (stereo not drawn), the Potency is reported as “inactive”. In the case of `CC(C)C=O`, the Potency is reported as “inactive”. With `O=Cc1ccc(CO)o1` the Potency was “inactive”. In the case of `O=[N+]([O-])c1ccccc1CCO`, the Potency is reported as “inactive”. In the case of `O=Cc1c(Cl)cccc1Cl`, the Potency is reported as “inactive”. For `CCCCCCC=O`, the Potency was “inactive”. In the case of `CCCCC(CC)COCC1CO1` (stereo not drawn), the Potency is reported as “inactive”. With `CC(CCl)OC(C)CCl` (stereo not drawn) the Potency was “inactive”. With `COc1ccc(N)c(C)c1` the Potency was “inactive”. For `CC=C(Cl)Cl`, the Potency was “inactive”. With `O=[N+]([O-])c1c(Cl)cc(Cl)cc1Cl` the Potency was “inactive”. In the case of `CCC(C)(C)C(=O)O`, the Potency is reported as “inactive”. With `CCOC(C)(C)C` the Potency was “inactive”. In the case of `CC(C)(O)CCC(C)(C)O`, the Potency is reported as “inactive”. With `O=Nc1ccc(NO)cc1` the Potency was “inactive”. In the case of `COCCOC(=O)c1ccccc1C(=O)OCCOC`, the Potency is reported as “inactive”. In the case of `C=C(C)C1CC=C(C)C(OC(C)=O)C1` (stereo not drawn), the Potency is reported as “inactive”. With `CSCCC=O` the Potency was “inactive”. With `CCCCC(C=O)CC` (stereo not drawn) the Potency was “inactive”. For `Cc1nc2ccc(Cl)cc2[nH]1`, the Potency was “inactive”. With `CC(O)COC(C)(C)C` (stereo not drawn) the Potency was “inactive”. With `CCOCC(=O)O` the Potency was “inactive”. For `CC1=C(/C=C/C(C)=C/C=C/C(C)=C\C=O)C(C)(C)CCC1`, the Potency was 50.1 µM (active). With `[O-]/[N+](=N\O)c1ccccc1` the Potency was “inactive”. In the case of `Cc1ccc2oc(=O)ccc2c1`, the Potency is reported as “inactive”. In the case of `CC(=O)c1ccccc1[N+](=O)[O-]`, the Potency is reported as “inactive”. For `Cc1ccc(C(C)(C)C)cc1`, the Potency was “inactive”. In the case of `O=[N+]([O-])c1ccc2nc[nH]c2c1`, the Potency is reported as “inactive”. With `CC(C)N=C=NC(C)C` the Potency was “inactive”. In the case of `O=C(O)c1ccc(Cl)c(Cl)c1`, the Potency is reported as “inactive”. In the case of `Cc1cccc2ccccc12`, the Potency is reported as “inactive”. For `CC(C)N(C)C`, the Potency was “inactive”. For `Clc1ccccn1`, the Potency was “inactive”.
